Test results as given in the supplement of paper PMC6992640.
Counter-ions that a name gives are not always drawn. ± gives the standard deviation of the averaged measurements.

Legend:
Experiment in all cases: cell viability (% of vehicle); higher = less cytotoxic
Conditions in all cases: 10 µM; 72 h
[1] = system: HCI01 (cells of a triple-negative basal-like breast cancer xenograft)
[2] = system: HCI03 (cells of an ER-positive luminal breast cancer xenograft)
[3] = system: HCI09 (cells of a triple-negative luminal androgen receptor type breast cancer xenograft)
[4] = system: HCI11 (cells of an ER-positive luminal breast cancer xenograft)
[5] = system: HCI13 (cells of an ER-positive luminal breast cancer xenograft)
[6] = system: HCI16 (cells of a triple-negative basal-like breast cancer xenograft)
[7] = system: UCD52 (cells of a triple-negative basal-like breast cancer xenograft)
[8] = system: WHIM2 (cells of a triple-negative basal-like breast cancer xenograft)
[9] = system: WHIM30 (cells of a triple-negative basal-like breast cancer xenograft)
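Note: PDX cells carrying CMV promoter-driven luciferase, viability read as total photon flux per second by IVIS imaging following D-luciferin, vehicle control 0.1% DMSO.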

Compound	cell viability [1]	cell viability [2]	cell viability [3]	cell viability [4]	cell viability [5]	cell viability [6]	cell viability [7]	cell viability [8]	cell viability [9]
CCCNC(C)C(=O)Nc1c(C)csc1C(=O)OC.Cl (stereo unspecified) [Articaine HCl]	104 ± 4.9	115	116 ± 7	96.9	79.6 ± 10	133	94.3 ± 5.7	104 ± 18	129 ± 5.7
CC(C)C(N)C(=O)OCC(CO)OCn1cnc2c(=O)nc(N)[nH]c21.Cl (stereo unspecified) [Valganciclovir HCl]	96.1 ± 5.7	104	90 ± 24	90.6	55.1 ± 2	111	120 ± 38	111 ± 28	138 ± 13
NC(CO)(CO)CO.O=C(c1ccccc1)c1ccc2n1CCC2C(=O)O (stereo unspecified) [Ketorolac tromethamine salt]	123 ± 15	174	146 ± 70	102	122 ± 26	131	145.6 ± 0.93	130 ± 15	116 ± 4.2
CCOC(=O)C(CCc1ccccc1)NC(C)C(=O)N1CCCC1C(=O)O.O=C(O)C=CC(=O)O (stereo unspecified) [Enalapril Maleate]	128 ± 31	126	101 ± 2.9	72.3	102 ± 8.6	120	120 ± 4.4	116 ± 15	104 ± 3
CC1OC(OCC2OC(Oc3c(-c4ccc(O)c(O)c4)oc4cc(O)cc(O)c4c3=O)C(O)C(O)C2O)C(O)C(O)C1O (stereo unspecified) [Rutin]	107 ± 32	128	101 ± 9.8	102	118 ± 8.5	138	103 ± 14	122 ± 9.8	101 ± 13
CC(C)=CCCC(C)=CCCC(C)=CCSc1ccccc1C(=O)O [Salirasib]	69.5 ± 50	112	95.6 ± 7.4	97.9	84.5 ± 4.3	103	95.5 ± 4.6	39.5 ± 1.3	120 ± 15
OCC(CO)NC1CC(O)(CO)C(O)C(O)C1O (stereo unspecified) [Voglibose]	106 ± 13	109	93 ± 17	89.1	58.7 ± 0.94	129	80.3 ± 5.1	117 ± 27	110 ± 8.8
CCc1cccc2c3c([nH]c12)C(CC)(CC(=O)O)OCC3 (stereo unspecified) [Etodolac]	117 ± 23	104	98.8 ± 27	97.2	97.3 ± 8	96.8	79.2 ± 9.2	92.6 ± 19	86 ± 8.4
COc1cc(C2c3cc4c(cc3C(OC3OC5COC(c6cccs6)OC5C(O)C3O)C3COC(=O)C23)OCO4)cc(OC)c1O (stereo unspecified) [Teniposide]	104 ± 2.6	112	105 ± 36	111	134 ± 40	118	111 ± 1.8	87.3 ± 23	96.6 ± 4.3
CC1(C)SC2C(NC(=O)C(N)c3ccc(O)cc3)C(=O)N2C1C(=O)O (stereo unspecified) [Amoxicillin]	123 ± 28	112	103 ± 4.6	112	141 ± 17	120	84.9 ± 12	138 ± 44	102 ± 10
CCOc1ccc(Cc2cc(C3OC(CO)C(O)C(O)C3O)ccc2Cl)cc1 (stereo unspecified) [Dapagliflozin]	112 ± 8.7	113	89.6 ± 9.1	110	107 ± 18	128	78.8 ± 4.8	84 ± 6.9	103 ± 24
O=CC(O)C(O)C(O)CO (stereo unspecified) [Xylose]	70.5 ± 35	96.1	91.8 ± 13	90.9	104 ± 18	108	83 ± 1.1	94.5 ± 4.8	129 ± 0.16
CCCC(CCC)C(=O)O [Valproic acid]	102 ± 13	121	133 ± 28	103	143 ± 3.3	106	95.8 ± 6.9	95.6 ± 7.5	83.36 ± 0.16
COC1C(OC(N)=O)C(O)C(Oc2ccc3c(O)c(NC(=O)c4ccc([O-])c(CC=C(C)C)c4)c(=O)oc3c2C)OC1(C)C.[Na+] (stereo unspecified) [Novobiocin Sodium]	126 ± 61	153	93.1 ± 5.1	75.6	140 ± 2.5	130	120 ± 16	130 ± 5.4	116 ± 15
CC(C)NCC(O)c1ccc(NS(C)(=O)=O)cc1.Cl (stereo unspecified) [Sotalol]	120 ± 11	116	105 ± 37	103	103 ± 5.8	105	85.2 ± 2.1	101 ± 13	118 ± 17
Cc1cn(C2C=CC(CO)O2)c(=O)[nH]c1=O (stereo unspecified) [Stavudine (d4T)]	112 ± 12	115	110 ± 14	91	82.13 ± 0.67	117	104 ± 11	95.9 ± 9.4	127 ± 5
COc1ccccc1N1CCN(CCCNc2cc(=O)n(C)c(=O)n2C)CC1.Cl [Urapidil HCl]	96.7 ± 8.1	125	89.54 ± 0.6	80.2	93.3 ± 1.2	105	97.6 ± 7.3	98.8 ± 5.4	111 ± 3.3
COc1ccc(O)cc1 [Mequinol]	91 ± 10	108	101 ± 13	70.4	124 ± 32	118	71 ± 7.1	96.5 ± 20	100 ± 2.8
Cc1ccc(O)c(C(CCN(C(C)C)C(C)C)c2ccccc2)c1.O=C(O)C(O)C(O)C(=O)O (stereo unspecified) [Tolterodine tartrate]	113 ± 38	101	96.8 ± 7.1	93.6	97.1 ± 18	133	60.5 ± 8.9	91.5 ± 2.5	92.5 ± 1.7

Compound	cell viability [1]	cell viability [2]	cell viability [3]	cell viability [4]	cell viability [5]	cell viability [6]	cell viability [7]	cell viability [8]	cell viability [9]
CN(CCOc1ccc(NS(C)(=O)=O)cc1)CCc1ccc(NS(C)(=O)=O)cc1 [Dofetilide]	101.7 ± 0.3	114	94.8 ± 5.2	94.2	97.8 ± 17	89.3	81.6 ± 13	90.2 ± 10	106 ± 5.1
CNCc1ccc(-c2[nH]c3cc(F)cc4c3c2CCNC4=O)cc1.O=P(O)(O)O	161.1 ± 0.84	104	76 ± 12	85.9	145 ± 9.1		126 ± 39	173 ± 26	
CC(C)(O)c1ccccc1CCC(SCC1(CC(=O)[O-])CC1)c1cccc(C=Cc2ccc3ccc(Cl)cc3n2)c1.[Na+] (stereo unspecified) [Montelukast Sodium]	41.5 ± 20	169	83.3 ± 85	103	45.5 ± 6.3	165		50.8 ± 12	156.57 ± 0.11
CCOC(=O)C(CCc1ccccc1)NC1CSC(c2cccs2)CN(CC(=O)O)C1=O.Cl (stereo unspecified) [Temocapril HCl]	80.7 ± 40	103	106 ± 31	82.3	116 ± 9.8	101	88.7 ± 3.7	99 ± 12	114 ± 13
NC(=O)N1CCC(CC(=O)N2CCC(C3c4ncc(Br)cc4CCc4cc(Cl)cc(Br)c43)CC2)CC1 (stereo unspecified) [Lonafarnib]	72.5 ± 68	121	12.8 ± 2.5	163	43.2 ± 17	170		126 ± 12	115 ± 7.2
Cc1cc(C2CCCCC2)n(O)c(=O)c1 [Ciclopirox]	93 ± 59	67.7	26.8 ± 3.4	51.7	73.9 ± 3.7	117	92.7 ± 3.6		94.5 ± 12
CCC1=CC2CN(C1)Cc1c([nH]c3ccccc13)C(C(=O)OC)(c1cc3c(cc1OC)N(C)C1C(O)(C(=O)OC)C(OC(C)=O)C4(CC)C=CCN5CCC31C54)C2 (stereo unspecified) [Vinorelbine]	100 ± 15	105	70.5 ± 25	78.5	46 ± 4.7	167	57.5 ± 23	60.5 ± 12	96.7 ± 3.6
C[N+]1(C)CCC(OC(=O)C(O)(c2ccccc2)C2CCCC2)C1.[Br-] (stereo unspecified) [Glycopyrrolate]	110 ± 5.3	152	123 ± 51	99.3	117 ± 12	94.8	95.6 ± 5.1	100 ± 5.2	83.6 ± 6.5
CCN(CC)CCOC(=O)C(c1ccccc1)c1ccccc1.Cl [Adiphenine HCl]	93.1 ± 17	129	99.2 ± 22	94.9	57.1 ± 3.2	110	92.2 ± 7.6	92.4 ± 9.5	117 ± 17
COC(=O)C(Cc1ccccc1)NC(=O)C(N)CC(=O)O (stereo unspecified) [Aspartame]	120 ± 6.8	152	104 ± 3.9	119	161 ± 4.4	117	100 ± 21	131 ± 23	128 ± 6.7
COc1c(C)c2c(c(O)c1CC=C(C)CCC(=O)O)C(=O)OC2 [Mycophenolic acid]	99.5 ± 27	93.3	77.8 ± 17	75.1	102 ± 9.5	104	94 ± 6.1	65.8 ± 7.6	151 ± 1.2
C=C1CCC(O)CC1=CC=C1CCCC2(C)C1CCC2C(C)C=CC(C)C(C)C (stereo unspecified) [Vitamin D2 (Ergocalciferol)]	118 ± 26	101	61.9 ± 14	95.2	58.8 ± 16	77.9	65.5 ± 2.4	40.7 ± 13	89.1 ± 10
O=C(O)c1ccccc1 [Benzoic Acid]	143 ± 20	95.6	109 ± 25	104	70.3 ± 10	124	110 ± 8	127 ± 7.8	111 ± 15
CC(C)NCC(O)COc1ccc(CCOCC2CC2)cc1.Cl (stereo unspecified) [Betaxolol HCl]	132 ± 2.2	134	107 ± 34	107	87 ± 6.8	149	74.2 ± 1.6	101 ± 15	117 ± 1.3
Cc1[nH]c(=O)c(C#N)cc1-c1ccncc1 [Milrinone]	124 ± 0.28	117	96.6 ± 32	102	98 ± 13	94	90.5 ± 4.6	101 ± 10	106 ± 18
CC(=O)O[C@@]12CO[C@@H]1C[C@H](O)[C@@]1(C)C(=O)[C@H](O)C3=C(C)[C@@H](OC(=O)[C@H](O)[C@@H](NC(=O)OC(C)(C)C)c4ccccc4)C[C@@](O)([C@@H](OC(=O)c4ccccc4)[C@H]21)C3(C)C [Docetaxel]	154 ± 26	106	99.9 ± 18	124	116 ± 22		82 ± 10	96.3 ± 7.4	134 ± 5.3
CC(c1ncncc1F)C(O)(Cn1cncn1)c1ccc(F)cc1F (stereo unspecified) [Voriconazole]	121 ± 8.9	133	98.8 ± 11	121	137 ± 7.1	115	106 ± 22	105 ± 9.5	137 ± 22
OC(CCCN1CCCCC1)(c1ccccc1)c1ccccc1 [Diphenidol HCl]	117 ± 19	139	107 ± 12	82.5	88.1 ± 2.6	118	101 ± 25	108 ± 9.6	113 ± 11
CC(C)NCC(O)COc1ccc(COCCOC(C)C)cc1.O=C(O)C=CC(=O)O (stereo unspecified) [Bisoprolol fumarate]	129.4 ± 0.93	129	102 ± 30	113	93.1 ± 1.1	96.1	86.1 ± 8.9	93.9 ± 16	120 ± 2.5
